Shown is part of a subset that was picked to be rich in hits.
14-3-3 PPI: modulators of human 14-3-3 gamma - Raf peptide interaction; inhibition, % at 40 µM; 160,000 compounds, 0.19% hits; P61981; FP, 14-3-3gamma / TMR-pS259-Raf peptide binding; AID 422; in the data active means inhibition above about 30%
Target sequence (P61981 whole entry, looked up): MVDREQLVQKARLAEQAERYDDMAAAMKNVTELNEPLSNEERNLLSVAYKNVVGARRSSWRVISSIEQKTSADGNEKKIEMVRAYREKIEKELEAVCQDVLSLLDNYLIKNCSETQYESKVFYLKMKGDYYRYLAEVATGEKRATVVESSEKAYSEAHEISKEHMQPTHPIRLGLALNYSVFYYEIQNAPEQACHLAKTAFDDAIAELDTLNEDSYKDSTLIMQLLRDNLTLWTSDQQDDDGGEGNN
Numbers stand for hits.

O=C(O)CCCNc1cc(N2CCN(c3cccc(C(F)(F)F)c3)CC2)c2noc3c2c1C(=O)c1ccccc1-3 was read as 14-3-3 PPI inactive.
CC1CCN(CCCNC(=O)CSc2cc(=O)n(C)c3cc(Cl)ccc23)CC1 was read as 14-3-3 PPI inactive.
COc1ccc(OC)c(C=Cc2ccc3cccc(O)c3n2)c1 was read as 14-3-3 PPI inactive.
`COc1cccc(C(=O)NCc2n[nH]c(=S)n2-c2cccc(Cl)c2)c1` gave 14-3-3 PPI inactive.
O=C(O)CCCNc1cc(N2CCCCCC2)c2noc3c2c1C(=O)c1ccccc1-3 was read as 14-3-3 PPI 67.
Screening CCSc1nnc2c(n1)OC(c1ccccc1C)Nc1ccccc1-2 (stereo not drawn) returned 14-3-3 PPI 41.
Cc1cc([N+](=O)[O-])ccc1-c1ccc(C=Cc2ccc3cccc(O)c3n2)o1 was read as 14-3-3 PPI 144.
`C=CCSc1nnc2c(n1)OC(c1ccccc1C)Nc1ccccc1-2` (stereo not drawn) gave 14-3-3 PPI inactive.
Screening CCSc1nnc2c(n1)OC(c1cccc(C)n1)Nc1ccccc1-2 (stereo not drawn) returned 14-3-3 PPI inactive.
CCc1ccc(NC(=O)c2ccc(N3CCC(C)CC3)c([N+](=O)[O-])c2)cc1 was read as 14-3-3 PPI inactive.
`COc1ccc(-n2c(C=Cc3ccc(O)cc3)nc(=O)c(-c3ccccc3)c2C)cc1` gave 14-3-3 PPI inactive.
O=[N+]([O-])c1ccccc1-c1ccc(C=Cc2ccc3ccccc3n2)o1 was read as 14-3-3 PPI inactive.
Screening O=C(O)CCCNc1cc(N2CCC3(CC2)OCCO3)c2noc3c2c1C(=O)c1ccccc1-3 returned 14-3-3 PPI inactive.
For Cc1ccc(N2COc3ccc4c(C)cc(=O)oc4c3C2)c(C)c1 the results were 14-3-3 PPI inactive.

High-throughput results (PubChem BioAssay)
